# The whole screen tested about 39,000 compounds, of which about 3,300 (8.5%) were called active. Shown is part of a subset that was picked to be rich in actives.
# System: HepG2
# Experiment: cytotoxicity call (relative viability < 0.9)
# Conditions: 10 µM
row,SMILES,cytotoxicity call
1,Cc1ccc(NC(=O)Nc2cc(C(F)(F)F)ccc2F)cc1Nc1ccc2c(c1)NC(=O)/C2=C\c1ccc[nH]1,active
2,COc1ccc(S(=O)(=O)N(C)C[C@@H]2Oc3ccc(NC(=O)C4CC4)cc3C(=O)N([C@@H](C)CO)C[C@@H]2C)cc1,inactive
3,C[C@H](CO)N1C[C@H](C)[C@H](CN(C)CC2CCCCC2)OCCCC[C@H](C)Oc2ccc(NS(=O)(=O)c3ccccc3)cc2C1=O,inactive
4,C[C@H]1CN([C@@H](C)CO)C(=O)Cc2cc(NS(=O)(=O)c3ccc(F)cc3)ccc2O[C@H]1CN(C)C(=O)Nc1cccc2ccccc12,inactive
5,Cc1noc(C)c1NC(=O)N(C)C[C@@H]1Oc2ccc(NC(=O)C3CC3)cc2CC(=O)N([C@@H](C)CO)C[C@H]1C,inactive
6,CN(C)CCCNC(=O)C[C@H]1CC[C@H]2[C@@H](COC[C@H](O)CN2S(=O)(=O)c2ccc(F)cc2)O1,inactive
7,C[C@@H]1CN([C@H](C)CO)C(=O)c2cc(NC(=O)CCCCCC(=O)Nc3ccccc3N)ccc2O[C@H]1CN(C)C(=O)Nc1ccc(C(F)(F)F)cc1,inactive
8,COc1ccc(S(=O)(=O)N(C)C[C@@H]2OCCCC[C@H](C)Oc3ccc(NC(=O)Nc4ccc(C(F)(F)F)cc4)cc3C(=O)N([C@@H](C)CO)C[C@H]2C)cc1,inactive
9,C=CCOC[C@H]1NCCc2c1nnn2CC,inactive
10,COc1ccc(S(=O)(=O)N(C)C[C@H]2Oc3c(NC(=O)Nc4cccc5ccccc45)cccc3C(=O)N([C@@H](C)CO)C[C@H]2C)cc1,inactive
11,N=C1CCCN1Cc1[nH]c(=O)[nH]c(=O)c1Cl,inactive
12,O=C(O)c1cn2cccc(O)c2n1,inactive
13,COc1cccc(S(=O)(=O)N2C[C@@H](O)COC[C@@H]3O[C@@H](CC(=O)N4CCN(C)CC4)CC[C@H]32)c1,inactive
14,O=C(C[C@H]1C=C[C@@H](NC(=O)c2ccc(F)cc2)[C@H](CO)O1)NCc1ccncn1,inactive
15,COc1cc(C(=O)OCCCN2CCCN(CCOC(=O)c3cc(OC)c(OC)c(OC)c3)CC2)cc(OC)c1OC,inactive
16,Cc1ccc(S(=O)(=O)Nc2ccc3c(c2)C(=O)N([C@H](C)CO)C[C@H](C)[C@H](CN(C)Cc2ccc(Cl)c(Cl)c2)O3)cc1,active
17,C[C@@H]1CN([C@@H](C)CO)C(=O)c2cc(NC(=O)Nc3ccc4c(c3)OCO4)ccc2O[C@@H]1CN(C)Cc1ccc(Oc2ccccc2)cc1,active
18,C/C=C/c1ccc2c(c1)O[C@H](CN(C)S(=O)(=O)c1ccccc1OC)[C@@H](C)CN([C@H](C)CO)S2(=O)=O,inactive
19,O=C(CN1CCOCC1)NCC[C@@H]1CC[C@H](NC(=O)Nc2ccccc2)[C@@H](CO)O1,inactive
20,COc1ccc(NC(=O)Nc2ccc3c(c2)C(=O)N([C@H](C)CO)C[C@@H](C)[C@@H](CN(C)Cc2ccc(C(F)(F)F)cc2)O3)cc1,inactive

row,SMILES,cytotoxicity call
1,CSc1cccc2sc(Nc3ccc(Cl)cc3)nc12,inactive
2,C[C@H](CO)N1C[C@H](C)[C@@H](CN(C)Cc2ccc(Cl)c(Cl)c2)Oc2ccc(NC(=O)Nc3ccccc3)cc2C1=O,inactive
3,Cc1noc(C)c1NC(=O)Nc1ccc2c(c1)C(=O)N([C@@H](C)CO)C[C@@H](C)[C@@H](CN(C)S(C)(=O)=O)O2,inactive
4,C[C@@H]1CCCCO[C@H](CN(C)S(=O)(=O)c2ccc(Cl)cc2)[C@@H](C)CN([C@H](C)CO)C(=O)c2cc(NC(=O)C3CCCCC3)ccc2O1,inactive
5,COc1cccc(-c2ccc3c(c2)O[C@@H](CN(C)C(=O)C2CCC2)[C@@H](C)CN([C@H](C)CO)S3(=O)=O)c1,inactive
6,CN1C(=O)c2cc(NC(=O)c3ccc(C(F)(F)F)cc3)ccc2OC[C@H]2O[C@H](CC(=O)NC3Cc4ccccc4C3)CC[C@H]21,active
7,CN1CCN(C(=O)C[C@H]2CC[C@H]3[C@@H](COc4ccc(NC(=O)C5CCOCC5)cc4C(=O)N3C)O2)CC1,inactive
8,CN(C)C(=O)C[C@@H]1CC[C@H]2[C@H](COc3ccc(NS(=O)(=O)c4cccc(F)c4)cc3C(=O)N2C)O1,inactive
9,Cc1ccc(S(=O)(=O)N(C)C[C@H]2OCCCC[C@H](C)Oc3ccc(NS(=O)(=O)c4ccc(F)cc4)cc3C(=O)N([C@@H](C)CO)C[C@H]2C)cc1,inactive
10,OCCN1CCN(CCCN2c3ccccc3Sc3ccc(Cl)cc32)CC1,active
11,O=C(C[C@H]1C[C@@H]2c3cc(NC(=O)c4ccc5c(c4)OCO5)ccc3O[C@@H]2[C@@H](CO)O1)NCCN1CCCCC1,inactive
12,C[C@@H]1CN([C@H](C)CO)C(=O)c2cc(NS(=O)(=O)c3ccc(F)cc3)ccc2O[C@@H]1CN(C)S(C)(=O)=O,inactive
13,C[C@H]1CN([C@@H](C)CO)C(=O)c2cccc(NS(=O)(=O)c3ccc(Cl)cc3)c2O[C@H]1CN(C)Cc1ccc(Oc2ccccc2)cc1,inactive
14,C[C@@H]1CCCCO[C@H](CN(C)S(=O)(=O)c2ccc(Cl)cc2)[C@@H](C)CN([C@H](C)CO)C(=O)c2cc(NC(=O)c3ccccc3)ccc2O1,inactive
15,CC(C)NC(=O)N(C)C[C@H]1Oc2c(NC(=O)C3CCCCC3)cccc2C(=O)N([C@H](C)CO)C[C@@H]1C,inactive
16,COc1ccc(CN(C)C[C@H]2Oc3c(NC(=O)c4cc(C)nn4C)cccc3C(=O)N([C@@H](C)CO)C[C@@H]2C)cc1,inactive
17,COc1ccc(NC(=O)Nc2ccc3c(c2)C(=O)N([C@H](C)CO)C[C@H](C)[C@@H](CN(C)Cc2ccncc2)OCCCC[C@H](C)O3)cc1,inactive
18,COc1ccc2c3c(n(c2c1)C)[C@@H](CO)N(Cc1cc(cc(c1)OC)OC)C[C@]13CCN(CC1)S(=O)(=O)c1cn(cn1)C,inactive
19,Cc1noc(C)c1S(=O)(=O)N(C)C[C@@H]1Oc2ccc(NC(=O)Cc3ccccc3)cc2CC(=O)N([C@@H](C)CO)C[C@@H]1C,inactive
20,Cc1ccc(S(=O)(=O)N[C@@H](Cc2ccccc2)C(=O)NCCCn2cc(CCC(=O)NO)nn2)cc1,inactive

row,SMILES,cytotoxicity call
1,CN1CCN(S(=O)(=O)c2ccc(CN)cc2)CC1,inactive
2,O=C(CN1CCOCC1)N[C@H]1CC[C@@H](CCNC(=O)C2CCC2)O[C@@H]1CO,inactive
3,C[C@H]1CN([C@@H](C)CO)C(=O)Cc2cc(NC(=O)Nc3ccc4c(c3)OCO4)ccc2O[C@H]1CN(C)Cc1ccc(Oc2ccccc2)cc1,inactive
4,COc1cc(C(=O)NCc2ccc(OCCN(C)C)cc2)cc(OC)c1OC.Cl,inactive
5,CN(C)C(=O)c1ccc(-c2cccc(-c3nc(C(=O)NC4CCC4)cc4c3[C@H](CCO)N([S@@](=O)C(C)(C)C)C4)c2)cc1,inactive
6,COc1cccc(C(=O)Nc2ccc3c(c2)C(=O)N(C)[C@@H]2CC[C@@H](CC(=O)NCC4CC4)O[C@@H]2CO3)c1,inactive
7,Cc1ccc(S(=O)(=O)N(C)C[C@@H]2Oc3ccc(NC(=O)C4CC4)cc3C(=O)N([C@@H](C)CO)C[C@H]2C)cc1,active
8,C[C@H]1CN([C@@H](C)CO)S(=O)(=O)c2ccc(C#Cc3ccncc3)cc2O[C@@H]1CN(C)C(=O)c1ccncc1,active
9,C[C@@H]1CN([C@H](C)CO)C(=O)Cc2cc(NC(=O)Nc3ccc(C(F)(F)F)cc3)ccc2O[C@H]1CN(C)Cc1ccncc1,inactive
10,COc1cccc(S(=O)(=O)N(C)C[C@@H]2Oc3c(NC(=O)Nc4cccc5ccccc45)cccc3C(=O)N([C@@H](C)CO)C[C@H]2C)c1,active
11,C=CC(=O)NCCN1CCCCC1,inactive
12,Cc1noc(C)c1NC(=O)Nc1ccc2c(c1)C(=O)N([C@@H](C)CO)C[C@H](C)[C@@H](CN(C)Cc1ccc(C(F)(F)F)cc1)OCCCC[C@H](C)O2,inactive
13,COc1ccc([Si](C)(C)[C@@H]2[C@@H](CCO)O[C@]3(C(=O)N(Cc4ccc(N5CCCCC5=O)cc4)c4ccccc43)[C@H]2C)cc1,inactive
14,C[C@@H]1CN([C@H](C)CO)C(=O)c2cc(NS(=O)(=O)c3ccccc3)ccc2O[C@@H]1CN(C)Cc1ccc(Cl)c(Cl)c1,active
15,O[C@@H]1Cc2ccccc2[C@H]1O,inactive
16,Cc1noc(C)c1NC(=O)Nc1ccc2c(c1)C(=O)N([C@@H](C)CO)C[C@@H](C)[C@@H](CN(C)Cc1ccc(Cl)c(Cl)c1)OCCCC[C@@H](C)O2,active
17,Cc1ccc(S(=O)(=O)Nc2cc([C@@H](C(=O)OC(C)C)C(=O)C(F)(F)F)c(O)c3ccccc23)c(C)c1,inactive
18,C#Cc1cnc(OC)cn1,inactive
19,Nc1nc(=O)c2ncn(CCC(CO)CO)c2[nH]1,inactive
